PubChem BioAssay (NCATS)
Inconclusive results are not listed. The source made the active and inactive calls. Calls come from the whole dose curve; as a rule, active = well fitted curve in the direction sought with a large enough effect; inconclusive = small, poorly fitted or top-dose-only effect, or another doubt; inactive = no such curve, though single readings can be large; an effect the other way counts as inactive or inconclusive.

Key:
[1] = target: Calcium and integrin-binding protein 1 (Homo sapiens) (UniProt Q99828); assay: Primary qHTS for Identification of Calcium Integrin Binding Protein 1 (CIB1) Competitor (AID 1508620);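 note: GST tagged CIB1 binding a fluorescein labelled alphaIIb integrin peptide tracer; top concentration of the series differs between compounds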
How it was run: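 CIB1-GST (1 uM final) and compound incubated 15 min at room temperature before adding FITC-alphaIIb peptide tracer (100 nM final). Competition for binding read by fluorescence polarization (ex 480, em 540) after another 15 min at room temperature.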

[2] = Primary qHTS for inhibitors of nuclear receptor binding SET domain protein 2 (NSD2) in an isogenic RCH-ACV NSD2 p.E1099K mutant (9B) (AID 1645876); note: nearly all actives have a fitted effect of over 70% in size
[3] = Primary qHTS for inhibitors of nuclear receptor binding SET domain protein 2 (NSD2) in an RCH-ACV wild type WT cells (2C) (AID 1645877); note: nearly all actives have a fitted effect of over 70% in size
% is set by controls: 0 for no effect and ±100 for the full control effect.

Sequence of Calcium and integrin-binding protein 1 (Homo sapiens) (Q99828 whole entry, looked up): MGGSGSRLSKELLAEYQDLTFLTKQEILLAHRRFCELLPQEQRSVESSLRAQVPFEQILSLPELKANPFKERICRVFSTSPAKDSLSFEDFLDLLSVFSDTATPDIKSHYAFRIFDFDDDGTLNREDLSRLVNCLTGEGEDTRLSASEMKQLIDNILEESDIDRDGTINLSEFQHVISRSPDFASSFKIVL

COC(=O)C1=CO[C@@H](O[C@@H]2O[C@H](CO)[C@@H](O)[C@H](O)[C@H]2O)C2C1CC(O)C2C (some centres not stated)
inactive: Potency [1] | Potency [2] | Potency [3]

CC(C)(O)/C=C/C(=O)[C@](C)(O)[C@H]1[C@H](O)C[C@@]2(C)[C@@H]3CC=C4[C@@H](C=C(O[C@@H]5O[C@H](CO)[C@@H](O)[C@H](O)[C@H]5O)C(=O)C4(C)C)[C@]3(C)C(=O)C[C@]12C
inactive: Potency [1] | Potency [2] | Potency [3]

O=C(/C=C/c1ccc(O)cc1)OCC1OC(O)C(OC2OC(CO)C(O)C(O)C2O)C(O)C1O (configuration not stated)
inactive: Potency [1] | Potency [2] | Potency [3]

O=C(/C=C/c1ccc(O)c(O)c1)O[C@@H]1[C@@H](O)[C@H](OC2CCCCC2O)O[C@H](CO)[C@H]1O (some centres not stated)
inactive: Potency [1] | Potency [2] | Potency [3]

C[C@]12CC[C@@H]3c4ccc(O)cc4CC[C@H]3[C@@H]1C[C@@H](O[C@@H]1O[C@H](C(=O)O)[C@@H](O)[C@H](O)[C@H]1O)[C@@H]2O
inactive: Potency [1] | Potency [2] | Potency [3]

COc1c(O[C@@H]2O[C@H](CO)[C@@H](O)[C@H](O)[C@H]2O)c(CCC(=O)O)cc2ccoc12
inactive: Potency [1] | Potency [2] | Potency [3]

CC(C)=C1C[C@@]2(C)C(=CC1=O)CC[C@@H](O)[C@@H]2C
inactive: Potency [1] | Potency [2] | Potency [3]

C=C(CC/C=C(\C)C(=O)O)C1(O)CC=C(C)CC1 (configuration not stated)
inactive: Potency [1] | Potency [2] | Potency [3]

CC[C@H](C)[C@H](NC(=O)[C@H](Cc1ccc(O)cc1)NC(=O)[C@@H](N)C(C)C)C(=O)N[C@@H](Cc1cnc[nH]1)C(=O)N1CCC[C@H]1C(=O)N[C@@H](Cc1ccccc1)C(=O)O
inactive: activity change, negative = inhibition [1] 2.56% [at 12.4 µM] | outcome [2] inactive [at 4.96 µM] | activity change, negative = cell killing [3] 2.6% [at 4.96 µM]

CC1C2=CC(=O)OC2(O)CC2C1C(O)CC1C(C)(CO)CCCC21C (configuration not stated)
inactive: Potency [1] | Potency [2] | Potency [3]

C=C1CC/C=C(/C(=O)O)CCC2C1CC2(C)C (configuration not stated)
inactive: Potency [1] | Potency [2] | Potency [3]

COc1ccc(C2C(C(=O)O)C(C(=O)O)C2c2ccc(OC)cc2O[C@@H]2O[C@H](CO)[C@@H](O)[C@H](O)[C@H]2O)c(O[C@@H]2O[C@H](CO)[C@@H](O)[C@H](O)[C@H]2O)c1 (some centres not stated)
inactive: Potency [1] | Potency [2] | Potency [3]

C=C[C@H]1[C@H](O[C@@H]2O[C@H](CO)[C@@H](O)[C@H](O)[C@H]2O)OC=C(C(=O)OC)[C@H]1CC=O
inactive: Potency [1] | Potency [2] | Potency [3]

CC1CCC2(NC1)OC1C(O)C3C4CCC5CC(O[C@@H]6O[C@H](CO)[C@@H](O)[C@H](O)[C@H]6O[C@@H]6O[C@@H](C)[C@H](O)[C@@H](O)[C@H]6O)CCC5(C)C4CCC3(C)C1C2C (some centres not stated)
inactive: Potency [1] | Potency [2] | Potency [3]

CC(=O)c1ccc(O[C@@H]2O[C@H](CO[C@@H]3OC[C@@H](O)[C@H](O)[C@H]3O)[C@@H](O)[C@H](O)[C@H]2O)cc1
inactive: Potency [1] | Potency [2] | Potency [3]

NC(Cc1c[nH]c2ccc(O)cc12)C(=O)O (configuration not stated)
inactive: Potency [1] | Potency [2] | Potency [3]

CC1=CC(=O)[C@]2(O[C@@H]3O[C@@H](C)[C@H](O)[C@@H](O)[C@H]3O)C=CO[C@@H](O[C@@H]3O[C@H](CO)[C@@H](O)[C@H](O)[C@H]3O)[C@H]12
inactive: Potency [1] | Potency [2] | Potency [3]

C[C@@H]1O[C@@H](O[C@H]2[C@H](O[C@H]3[C@H](O[C@H]4CC[C@@]5(C)C(CC[C@]6(C)C5CC=C5[C@@H]7CC(C)(C)CC(=O)[C@]7(C)CC[C@]56C)[C@@]4(C)CO)O[C@H](C(=O)O)[C@@H](O)[C@@H]3O)O[C@H](CO)[C@H](O)[C@@H]2O)[C@H](O)[C@H](O)[C@H]1O (some centres not stated)
inactive: Potency [1] | outcome [2] inactive [at 9.23 µM] | outcome [3] inactive [at 9.23 µM]

C=C1[C@H]2CCC3[C@]4(C)CCC[C@@](C)(C(=O)O)C4CC[C@]3(C2)[C@H]1OC(C)=O (some centres not stated)
inactive: Potency [1] | Potency [2] | Potency [3]

CC1CCC2(C(=O)OC3OC(CO)C(O)C(O)C3O)CCC3(C)C(=CCC4C5(C)CCC(O)C(C)(CO)C5CCC43C)C2C1(C)O (configuration not stated)
inactive: Potency [1] | Potency [2] | Potency [3]

COc1ccc(/C=C/C(N)=O)cc1OC
inactive: Potency [1] | Potency [2] | Potency [3]

NC(=O)[C@H](Cc1ccccc1)NC(=O)[C@H](CCCN=C(N)N)NC(=O)C12CC3CC(CC(C3)C1)C2
inactive: Potency [1] | activity change, negative = viability loss [2] -0.15% [at 9.23 µM] | activity change, negative = cell killing [3] 0.0232% [at 9.23 µM]

C[C@@]1(C(=O)O)CCC[C@@]2(C)C3=CC[C@H]4C[C@@]3(CC[C@H]12)CC4(O)CO (some centres not stated)
inactive: Potency [1] | Potency [2] | Potency [3]

COC(O)(CC(C)C)C1Oc2cc(C)[nH]c(=O)c2O1 (configuration not stated)
inactive: Potency [1] | Potency [2] | Potency [3]

COc1cc(O)cc2c1C(=O)OC(C)C2 (configuration not stated)
inactive: Potency [1] | Potency [2] | Potency [3]

C[C@@H]1[C@H]2[C@H](O[C@@H]3O[C@H](CO)[C@@H](O)[C@H](O)[C@H]3O)OC=C(C(=O)O)[C@H]2C[C@@H]1OC(=O)/C=C/c1ccc(O)cc1
inactive: Potency [1] | Potency [2] | Potency [3]

CC1=CC(=O)CC(C)(C)[C@@]1(O)/C=C/C(C)O[C@@H]1O[C@H](CO)[C@@H](O)[C@H](O)[C@H]1O (some centres not stated)
inactive: Potency [1] | Potency [2] | Potency [3]

CCC1=C(C)C(=O)C(C)CC12C(=O)CCC2C(=O)O (configuration not stated)
inactive: Potency [1] | Potency [2] | Potency [3]

COc1cc(C(=O)OC[C@H]2O[C@@H](OC(C)(C)C(=O)O)[C@H](O)[C@@H](O)[C@@H]2O)cc(OC)c1O
inactive: Potency [1] | Potency [2] | Potency [3]

COc1cc([C@@H](O[C@@H]2O[C@H](CO)[C@@H](O)[C@H](O)[C@H]2O)[C@@H]2CO[C@H](c3ccc(O)c(OC)c3)[C@H]2CO)ccc1O
inactive: Potency [1] | Potency [2] | Potency [3]

CCC12CCCN3CCc4c(n(c5ccccc45)C(O)C1)C32 (configuration not stated)
inactive: Potency [1] | Potency [2] | Potency [3]

C[C@@H]1O[C@@H](O[C@H]2[C@H](O)[C@@H](O[C@@H]3O[C@H](CO)[C@H](O)[C@H](O)[C@H]3O)[C@H](O[C@H]3CC[C@@]4(C)C(CC[C@]5(C)C4CC=C4[C@@H]6CC(C)(C)CC[C@]6(C(=O)O[C@@H]6O[C@H](CO)[C@@H](O)[C@H](O)[C@H]6O)CC[C@]45C)C3(C)C)O[C@@H]2C(=O)O)[C@H](O)[C@H](O)[C@H]1O (some centres not stated)
inactive: Potency [1] | activity change, negative = viability loss [2] 0.405% [at 9.23 µM] | outcome [3] inactive [at 9.23 µM]

CC(C)CC(c1c(O)c(C=O)c(O)c(C=O)c1O)C1CCC(C)(O)C2CC(C(C)(C)O)CCC12C (configuration not stated)
inactive: Potency [1] | Potency [2] | Potency [3]

NC(=O)C(O[C@@H]1O[C@H](CO[C@@H]2O[C@H](CO)[C@@H](O)[C@H](O)[C@H]2O)[C@@H](O)[C@H](O)[C@H]1O)c1ccccc1 (some centres not stated)
inactive: Potency [1] | Potency [2] | Potency [3]

COc1cc(C(O)C2COC(c3ccc(OC4OC(CO)C(O)C(O)C4O)c(OC)c3)C2CO)ccc1O (configuration not stated)
inactive: Potency [1] | Potency [2] | Potency [3]

Cc1c(NC(=O)N2CCOCC2)ccc2c1c1ccccc1n2C(C)C
inactive: Potency [1] | Potency [2] | Potency [3]

COc1cc(C(=O)OCC2=CCC3C(C(=O)O)=COC(O[C@@H]4O[C@H](CO)[C@@H](O)[C@H](O)[C@H]4O)C23)ccc1O (some centres not stated)
inactive: Potency [1] | Potency [2] | Potency [3]

CC(CCc1ccc(O)cc1)O[C@@H]1O[C@H](CO[C@@H]2OC(CO)[C@H](O)[C@H]2O)[C@@H](O)[C@H](O)[C@H]1O (some centres not stated)
inactive: Potency [1] | Potency [2] | Potency [3]

CC(NC(=O)CC(=O)O)C(=O)Nc1ccccc1C(N)=O (configuration not stated)
inactive: Potency [1] | Potency [2] | Potency [3]

O=C(O)c1ccnc(-c2cc(C(=O)NCCc3ccccc3)ccn2)c1
inactive: Potency [1] | Potency [2] | Potency [3]

COC1CC(O[C@H]2CC[C@@]3(C)C(=CC[C@]4(O)C3[C@H](O)[C@@H](O)[C@]3(C)[C@@H]([C@H](C)O)CC[C@@]34O)C2)OC(C)C1OC1CC(OC)C(OC2CC(OC)C(OC3OC(C)C(OC4OC(CO)C(O)C(O)C4O)C(OC)C3O)C(C)O2)C(C)O1 (some centres not stated)
inactive: Potency [1] | activity change, negative = viability loss [2] 1.87% [at 9.23 µM] | activity change, negative = cell killing [3] -2.18% [at 9.23 µM]

COC(=O)C1=CO[C@@H](O[C@@H]2O[C@H](CO[C@@H]3O[C@H](CO)[C@@H](O)[C@H](O)[C@H]3O)[C@@H](O)[C@H](O)[C@H]2O)[C@@H]2C(CO)=CC[C@H]12
inactive: Potency [1] | Potency [2] | Potency [3]

CSCC1OC(n2cnc3c(N)ncnc32)C(O)C1O (configuration not stated)
inactive: Potency [1] | Potency [2] | Potency [3]

C[C@H](O)C(O)(C(=O)OCc1ccccc1NC(=O)CCC(N)C(=O)O)[C@H](C)O (some centres not stated)
inactive: Potency [1] | Potency [2] | Potency [3]

O=C(OCC1OC(Oc2ccc(O)cc2COC(=O)C2(O)C(O)CCC(=O)C2OC(=O)C2C=CCC2)C(OC(=O)C2C=CCC2)C(O)C1O)C1C=CCC1 (configuration not stated)
inactive: Potency [1] | Potency [2] | Potency [3]

CN(C)CCC[C@]1(c2ccc(F)cc2)OCc2cc(C#N)ccc21
inactive: Potency [1] | Potency [2] | Potency [3]

COc1cccc(C)c1C(=O)O[C@@H]1C[C@H](O[C@H]2[C@H](O)C[C@H](O[C@@H]3CCC[C@H]4[C@H]3C=C[C@@H]3CCCC/C=C/[C@H]5C=C(C(=O)O)[C@@H](C)C[C@@]56OC(=O)C(=C6O)OC(=O)[C@@]34C)O[C@@H]2C)O[C@H](C)[C@H]1O
inactive: Potency [1] | activity change, negative = viability loss [2] -5.35% [at 9.23 µM] | activity change, negative = cell killing [3] -1.86% [at 9.23 µM]

C=C1C(O)C(OC(=O)c2ccccc2)C2C(C)(C(=O)O)CCCC2(C)C1CC/C(C)=C\CO (configuration not stated)
inactive: Potency [1] | Potency [2] | Potency [3]

C[C@@H]1O[C@@H](O[C@H]2[C@H](O)[C@@H](O)[C@H](OC[C@H]3O[C@@H](OC(=O)[C@]45CCC(C)(C)C[C@H]4C4=CCC6[C@@]7(C)C[C@@H](O)[C@H](O)[C@@](C)(CO)C7[C@H](O)C[C@@]6(C)[C@]4(C)CC5)[C@H](O)[C@@H](O)[C@@H]3O)O[C@@H]2CO)[C@H](O)[C@H](O)[C@H]1O (some centres not stated)
inactive: Potency [1] | outcome [2] inactive [at 9.23 µM] | activity change, negative = cell killing [3] 0.947% [at 9.23 µM]
